{"source": "PubChem BioAssay (NCATS)", "key": {"[1]": {"target": "Glutathione peroxidase 1 (Homo sapiens) (UniProt P07203)", "sequence (P07203 whole entry, looked up)": "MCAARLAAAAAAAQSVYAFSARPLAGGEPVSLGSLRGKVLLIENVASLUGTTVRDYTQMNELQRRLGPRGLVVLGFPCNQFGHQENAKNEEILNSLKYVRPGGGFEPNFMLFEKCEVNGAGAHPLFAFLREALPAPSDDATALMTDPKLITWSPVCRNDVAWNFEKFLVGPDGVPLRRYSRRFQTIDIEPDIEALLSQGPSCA", "assay": "Primary qHTS Assay for Inhibitors of Recombinant Selenoprotein Glutathione Peroxidase 1 (GPX1) (AID 1845191); further: nearly all actives have a fitted effect of over 65% in size; further: potency means the concentration at half of the fitted maximal effect", "procedure,_shortened": "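10 nM GPX1 + cpd, 30 min RT; start w/ 1 mM GSH, 0.5 mM cumene hydroperoxide, 0.5 mM NADPH, 100 nM GR, 0.01% BSA; buffer 50 mM Tris-HCl pH 7.5, 2 mM EDTA, 150 mM NaCl; Fl 340/450, 0 & 15 min.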"}, "[2]": {"target": "Phospholipid hydroperoxide glutathione peroxidase GPX4 (Homo sapiens) (UniProt P36969)", "sequence (P36969 whole entry, looked up)": "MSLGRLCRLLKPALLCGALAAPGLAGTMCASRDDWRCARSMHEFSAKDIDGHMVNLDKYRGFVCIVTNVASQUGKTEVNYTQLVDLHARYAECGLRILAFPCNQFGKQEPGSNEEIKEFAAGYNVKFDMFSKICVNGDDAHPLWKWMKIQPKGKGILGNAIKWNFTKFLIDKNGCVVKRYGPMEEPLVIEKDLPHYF", "assay": "Primary qHTS Assay for Inhibitors of Recombinant Selenoprotein Glutathione Peroxidase 4 (GPX4) (AID 1845192); further: nearly all actives have a fitted effect of over 65% in size; further: potency means the concentration at half of the fitted maximal effect", "procedure,_shortened": "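NADPH consumption, followed by fluorescence at 340/450 nm between 0 and 15 min, reports GPX4 activity via coupled glutathione reductase (100 nM). Enzyme 200 nM was pre-exposed to compound 30 min; 0.5 mM cumene hydroperoxide and 1 mM GSH served as substrates.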"}, "[3]": {"target": "Metallo-beta-lactamase type 2 (Klebsiella pneumoniae) (UniProt C7C422)", "sequence (C7C422 whole entry, looked up)": "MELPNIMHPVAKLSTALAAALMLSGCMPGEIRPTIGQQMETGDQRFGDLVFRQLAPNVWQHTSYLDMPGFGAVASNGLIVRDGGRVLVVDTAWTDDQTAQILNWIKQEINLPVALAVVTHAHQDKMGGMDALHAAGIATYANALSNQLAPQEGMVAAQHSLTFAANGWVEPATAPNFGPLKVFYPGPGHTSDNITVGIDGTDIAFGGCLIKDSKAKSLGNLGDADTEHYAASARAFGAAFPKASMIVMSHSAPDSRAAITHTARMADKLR", "assay": "qHTS to identify inhibitors of the New Delhi Metallo-beta-lactamase (NDM): assay validation screen against the NCATS LOPAC Collection (AID 1794843);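 further: nitrocefin turnover by NDM-1 measured as 485 nm absorbance at plateau; series mostly up to about 38 µM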", "procedure,_shortened": "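Enzyme 2 nM final, 50 mM HEPES pH 7.0, 1 uM ZnSO4, 0.01% Tween20; cpds in DMSO, preincub w/ enzyme; + nitrocefin (50 uM stock); A485 at plateau; no-enzyme column as blank.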"}, "[4]": {"target": "Luciferin 4-monooxygenase (Photinus pyralis) (UniProt P08659)", "assay": "Primary firefly luciferase (FLuc) qHTS assay for identification of artifact compounds. (AID 1845220); further: nearly all actives have a fitted effect of over 60% in size", "procedure,_shortened": "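Cell-free, 1536-well qHTS. Buffer pH 7.6 with 0.01% Tween-20 and 0.05% BSA; 10 uM D-luciferin, 10 uM ATP; 10 nM P. pyralis luciferase; luminescence after 5 min.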"}, "[5]": {"assay": "Primary fluorescence-based thiol-reactive (MSTI) qHTS assay for identification of artifact compounds. (AID 1845221); further: series mostly up to about 54 µM; nearly all actives have a fitted effect of over 65% in size", "procedure,_shortened": "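Compounds were incubated 1 h at room temperature in the dark with the MSTI probe (4 uM) in PBS pH 7.4, 2% DMSO. Signals were normalized between Acetyl-MSTI and MSTI.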"}, "[6]": {"test_system": "Nanoluciferase (engineered Oplophorus gracilirostris luciferase)", "assay": "Primary Nanoluciferase (NLuc) qHTS assay for identification of artifact compounds. (AID 1845222); further: series mostly up to about 54 µM", "procedure,_shortened": "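Compounds are pinned into diluted (1:55) conditioned medium of NLuc-expressing S16 cells and held 15 min at room temperature protected from light. Nano-Glo substrate follows, and luminescence is read 5 min later.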"}}, "note": "Inconclusive results are not listed. Entries that show only a call come without a potency. Calls of active or inactive are those of the source. The call rests on the fitted dose curve; in most records, active means well fitted curve in the direction sought with a large enough effect; inconclusive means small, poorly fitted or top-dose-only effect, or another doubt; inactive means no such curve, though single readings can be large; an effect the other way counts as inactive or inconclusive."}
{"smiles": "CN(C)[C@@H]1C(=O)C(C(=O)NCN2CCCC2)=C(O)[C@@]2(O)C(=O)C3=C(O)c4c(O)cccc4[C@@](C)(O)C3C[C@@H]12", "note": "(some centres undefined)", "values": [{"measurement": "Potency", "setting": "[1]", "value": "inactive"}, {"measurement": "Potency", "setting": "[2]", "value": "inactive"}]}
{"smiles": "Fc1ccc2[nH]c(CN3CCN(c4ccccn4)CC3)cc2c1", "values": [{"measurement": "Potency", "setting": "[3]", "value": "inactive"}, {"measurement": "Potency", "setting": "[1]", "value": "inactive"}, {"measurement": "Potency", "setting": "[2]", "value": "inactive"}, {"measurement": "Potency", "setting": "[4]", "value": "inactive"}, {"measurement": "outcome", "setting": "[5]", "value": "inactive"}, {"measurement": "Potency", "setting": "[6]", "value": "inactive"}]}
{"smiles": "Cc1ccc(C(=O)c2ccc(CC(=O)O)n2C)cc1", "values": [{"measurement": "Potency", "setting": "[1]", "value": "inactive"}, {"measurement": "Potency", "setting": "[2]", "value": "inactive"}]}
{"smiles": "O=C(O)c1ccccc1Nc1cccc(C(F)(F)F)c1", "values": [{"measurement": "Potency", "setting": "[1]", "value": "inactive"}, {"measurement": "Potency", "setting": "[2]", "value": "inactive"}]}
{"smiles": "CS(=O)(=O)c1ccc(-n2nc(C(F)(F)F)cc2-c2ccc(F)cc2)cc1", "values": [{"measurement": "Potency", "setting": "[3]", "value": "inactive"}, {"measurement": "Potency", "setting": "[1]", "value": "inactive"}, {"measurement": "Potency", "setting": "[2]", "value": "inactive"}, {"measurement": "Potency", "setting": "[4]", "value": "inactive"}, {"measurement": "outcome", "setting": "[5]", "value": "inactive"}, {"measurement": "Potency", "setting": "[6]", "value": "inactive"}]}
{"smiles": "O=C(Nc1ccc2[nH]ncc2c1)C1CCC1", "values": [{"measurement": "Potency", "setting": "[3]", "value": "inactive"}, {"measurement": "Potency", "setting": "[1]", "value": "inactive"}, {"measurement": "Potency", "setting": "[2]", "value": "inactive"}, {"measurement": "Potency", "setting": "[4]", "value": "inactive"}, {"measurement": "outcome", "setting": "[5]", "value": "inactive"}, {"measurement": "Potency", "setting": "[6]", "value": "inactive"}]}
{"smiles": "COc1ccc(-c2cc(=S)ss2)cc1", "values": [{"measurement": "Potency", "setting": "[1]", "value": "11.4 µM (active)"}, {"measurement": "Potency", "setting": "[2]", "value": "inactive"}]}
{"smiles": "Nc1ccn([C@H]2O[C@H](CO)[C@@H](O)C2(F)F)c(=O)n1", "values": [{"measurement": "Potency", "setting": "[3]", "value": "inactive"}, {"measurement": "Potency", "setting": "[2]", "value": "inactive"}]}
{"smiles": "c1ccc2sc(SSc3nc4ccccc4s3)nc2c1", "values": [{"measurement": "Potency", "setting": "[1]", "value": "inactive"}, {"measurement": "Potency", "setting": "[2]", "value": "inactive"}]}
{"smiles": "COc1cc2c3cc1Oc1cc(ccc1O)C[C@@H]1c4c(cc(OC)c(O)c4Oc4ccc(cc4)C[C@@H]3N(C)CC2)CC[N+]1(C)C", "values": [{"measurement": "Potency", "setting": "[1]", "value": "inactive"}, {"measurement": "Potency", "setting": "[2]", "value": "inactive"}]}
{"smiles": "NC(=O)C(c1ccccc1)(c1ccccc1)[C@@H]1CCN(CCc2ccc3c(c2)CCO3)C1", "values": [{"measurement": "Potency", "setting": "[1]", "value": "inactive"}, {"measurement": "Potency", "setting": "[2]", "value": "inactive"}]}
{"smiles": "CCCCN(CC)c1nc(C)nc2c1c(C)cn2-c1c(C)cc(C)cc1C", "values": [{"measurement": "Potency", "setting": "[3]", "value": "inactive"}, {"measurement": "Potency", "setting": "[1]", "value": "inactive"}, {"measurement": "Potency", "setting": "[2]", "value": "inactive"}, {"measurement": "Potency", "setting": "[4]", "value": "inactive"}, {"measurement": "outcome", "setting": "[5]", "value": "inactive"}, {"measurement": "Potency", "setting": "[6]", "value": "inactive"}]}
{"smiles": "CN(C)c1nc2c(Br)c(Br)c(Br)c(Br)c2[nH]1", "values": [{"measurement": "Potency", "setting": "[1]", "value": "inactive"}]}
{"smiles": "CN(C)CCn1nnnc1SCC1=C(C(=O)O)N2C(=O)[C@@H](NC(=O)Cc3csc(N)n3)[C@H]2SC1", "values": [{"measurement": "Potency", "setting": "[1]", "value": "4.53 µM (active)"}, {"measurement": "Potency", "setting": "[2]", "value": "12.6 µM (active)"}]}
{"smiles": "O=C(O)[C@H](O)[C@@H](O)[C@H](O)[C@H](O)CO", "values": [{"measurement": "Potency", "setting": "[1]", "value": "inactive"}, {"measurement": "Potency", "setting": "[2]", "value": "inactive"}]}
{"smiles": "CC[C@@H](C)[C@H]1O[C@]2(CC[C@@H]1C)C[C@@H]1C[C@@H](C/C=C(\\C)[C@@H](O[C@H]3C[C@H](OC)[C@@H](O[C@H]4C[C@H](OC)[C@@H](O)[C@H](C)O4)[C@H](C)O3)[C@@H](C)/C=C/C=C3\\CO[C@@H]4[C@H](O)C(C)=C[C@@H](C(=O)O1)[C@]34O)O2", "values": [{"measurement": "Potency", "setting": "[1]", "value": "inactive"}, {"measurement": "Potency", "setting": "[2]", "value": "inactive"}]}
{"smiles": "CCCCCCCC/C=C/C(=O)O", "values": [{"measurement": "Potency", "setting": "[1]", "value": "inactive"}, {"measurement": "Potency", "setting": "[2]", "value": "inactive"}]}
